# Assay results taken from ChEMBL document CHEMBL1961873, “Compounds: GSK PKIS; Assays: Nanosyn kinase panel” (2012).
# Where “and” joins values, the source holds several entries; their conditions need not be identical. Identical values can stand only once.
# How the values were obtained:
# [1] = tested on: Epidermal growth factor receptor (Homo sapiens), P00533 [T790M]; settings: at 1 µM
# [2] = tested on: Epidermal growth factor receptor (Homo sapiens), P00533 [L858R,T790M]; settings: at 0.1 µM
# [3] = tested on: Epidermal growth factor receptor (Homo sapiens), P00533 [L858R,T790M]; settings: at 1 µM
# [4] = target: Ephrin type-A receptor 2 (Homo sapiens) (UniProt P29317); settings: at 0.1 µM
# Sequence of Ephrin type-A receptor 2 (Homo sapiens) (P29317 whole entry): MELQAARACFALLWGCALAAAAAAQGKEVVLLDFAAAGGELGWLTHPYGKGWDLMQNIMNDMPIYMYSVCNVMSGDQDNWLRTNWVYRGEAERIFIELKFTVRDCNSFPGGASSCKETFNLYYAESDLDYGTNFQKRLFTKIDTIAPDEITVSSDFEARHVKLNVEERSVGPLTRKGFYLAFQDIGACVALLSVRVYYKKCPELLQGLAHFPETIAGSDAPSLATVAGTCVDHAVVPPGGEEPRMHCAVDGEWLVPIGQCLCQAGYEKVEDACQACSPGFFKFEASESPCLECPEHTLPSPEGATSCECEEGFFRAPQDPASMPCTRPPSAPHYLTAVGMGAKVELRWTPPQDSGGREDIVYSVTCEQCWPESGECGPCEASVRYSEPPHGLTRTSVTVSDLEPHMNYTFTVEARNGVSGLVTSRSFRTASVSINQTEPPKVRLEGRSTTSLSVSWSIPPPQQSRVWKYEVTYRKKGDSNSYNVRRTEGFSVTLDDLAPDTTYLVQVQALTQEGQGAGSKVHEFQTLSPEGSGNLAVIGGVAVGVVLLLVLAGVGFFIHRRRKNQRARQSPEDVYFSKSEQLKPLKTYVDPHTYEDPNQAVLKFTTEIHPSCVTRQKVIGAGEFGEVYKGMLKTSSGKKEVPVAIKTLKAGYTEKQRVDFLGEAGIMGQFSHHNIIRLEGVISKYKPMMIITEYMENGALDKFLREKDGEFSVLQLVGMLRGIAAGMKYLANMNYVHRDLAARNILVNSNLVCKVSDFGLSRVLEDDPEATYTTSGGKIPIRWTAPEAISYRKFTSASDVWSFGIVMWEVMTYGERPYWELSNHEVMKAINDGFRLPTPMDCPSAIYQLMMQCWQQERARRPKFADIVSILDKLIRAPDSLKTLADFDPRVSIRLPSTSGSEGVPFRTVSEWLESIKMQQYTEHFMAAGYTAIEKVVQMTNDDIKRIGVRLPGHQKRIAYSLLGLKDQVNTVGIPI
# [5] = target: Ephrin type-A receptor 2 (Homo sapiens) (UniProt P29317); settings: at 1 µM
# [6] = target: T1, Ephrin type-A receptor 3 (Homo sapiens) (UniProt P29320); settings: at 0.1 µM
# T1 sequence (whole entry): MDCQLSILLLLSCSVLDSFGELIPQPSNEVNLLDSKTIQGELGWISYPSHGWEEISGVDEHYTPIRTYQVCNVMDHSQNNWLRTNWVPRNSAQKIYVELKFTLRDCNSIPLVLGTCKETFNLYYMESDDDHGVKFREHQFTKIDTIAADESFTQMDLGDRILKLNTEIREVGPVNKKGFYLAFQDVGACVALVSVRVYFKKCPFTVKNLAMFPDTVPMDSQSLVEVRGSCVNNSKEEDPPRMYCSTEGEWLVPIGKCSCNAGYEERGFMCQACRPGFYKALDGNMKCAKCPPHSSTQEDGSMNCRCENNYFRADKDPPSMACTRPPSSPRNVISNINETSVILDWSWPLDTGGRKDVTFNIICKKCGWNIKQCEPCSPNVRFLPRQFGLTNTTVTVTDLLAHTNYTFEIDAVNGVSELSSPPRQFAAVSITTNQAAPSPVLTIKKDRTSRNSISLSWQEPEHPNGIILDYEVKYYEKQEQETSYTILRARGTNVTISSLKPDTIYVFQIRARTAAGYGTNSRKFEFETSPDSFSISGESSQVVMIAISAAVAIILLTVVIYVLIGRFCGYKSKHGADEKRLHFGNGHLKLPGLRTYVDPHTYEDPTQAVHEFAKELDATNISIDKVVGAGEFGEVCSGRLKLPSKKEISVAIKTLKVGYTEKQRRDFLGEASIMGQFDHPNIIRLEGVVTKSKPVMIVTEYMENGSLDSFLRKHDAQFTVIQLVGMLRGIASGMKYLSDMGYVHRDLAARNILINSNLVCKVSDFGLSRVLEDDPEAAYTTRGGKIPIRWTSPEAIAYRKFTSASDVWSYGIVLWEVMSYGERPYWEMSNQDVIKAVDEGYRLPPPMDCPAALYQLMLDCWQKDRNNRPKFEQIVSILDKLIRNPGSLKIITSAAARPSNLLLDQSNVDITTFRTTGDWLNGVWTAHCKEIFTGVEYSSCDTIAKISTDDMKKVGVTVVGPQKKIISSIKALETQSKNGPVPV
# [7] = target: T1, Ephrin type-A receptor 3 (Homo sapiens); settings: at 1 µM
# [8] = target: Ephrin type-A receptor 4 (Homo sapiens) (UniProt P54764); settings: at 0.1 µM
# Sequence of Ephrin type-A receptor 4 (Homo sapiens) (P54764 whole entry): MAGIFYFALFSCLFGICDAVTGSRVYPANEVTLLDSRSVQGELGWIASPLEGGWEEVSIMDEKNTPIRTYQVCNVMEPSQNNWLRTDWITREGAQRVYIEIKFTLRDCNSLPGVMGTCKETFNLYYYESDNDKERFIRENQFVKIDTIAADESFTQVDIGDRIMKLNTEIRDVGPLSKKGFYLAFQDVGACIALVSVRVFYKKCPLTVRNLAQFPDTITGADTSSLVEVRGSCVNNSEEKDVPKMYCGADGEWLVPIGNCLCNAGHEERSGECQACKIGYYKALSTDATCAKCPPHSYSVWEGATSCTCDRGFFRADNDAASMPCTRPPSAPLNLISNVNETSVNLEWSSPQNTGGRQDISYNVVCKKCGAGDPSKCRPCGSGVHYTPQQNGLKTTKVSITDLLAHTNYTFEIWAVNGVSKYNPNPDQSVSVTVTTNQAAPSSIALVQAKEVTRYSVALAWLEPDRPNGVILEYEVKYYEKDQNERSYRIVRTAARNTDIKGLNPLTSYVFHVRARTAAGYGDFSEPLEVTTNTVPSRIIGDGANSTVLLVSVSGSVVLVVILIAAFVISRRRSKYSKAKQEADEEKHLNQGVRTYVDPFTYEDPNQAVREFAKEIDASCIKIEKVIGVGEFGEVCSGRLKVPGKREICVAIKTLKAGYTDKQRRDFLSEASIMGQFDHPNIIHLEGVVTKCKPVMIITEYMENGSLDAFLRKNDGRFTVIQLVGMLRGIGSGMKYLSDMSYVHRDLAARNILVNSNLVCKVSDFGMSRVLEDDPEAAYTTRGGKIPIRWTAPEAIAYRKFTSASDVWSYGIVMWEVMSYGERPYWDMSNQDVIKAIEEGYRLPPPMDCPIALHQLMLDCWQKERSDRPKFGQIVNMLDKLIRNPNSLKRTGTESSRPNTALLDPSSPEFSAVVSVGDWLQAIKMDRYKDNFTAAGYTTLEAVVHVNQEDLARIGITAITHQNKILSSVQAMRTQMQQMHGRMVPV
# [9] = target: Ephrin type-A receptor 4 (Homo sapiens) (UniProt P54764); settings: at 1 µM
# [10] = target: T2, Ephrin type-B receptor 2 (Homo sapiens) (UniProt P29323); settings: at 0.1 µM
# T2 sequence (whole entry): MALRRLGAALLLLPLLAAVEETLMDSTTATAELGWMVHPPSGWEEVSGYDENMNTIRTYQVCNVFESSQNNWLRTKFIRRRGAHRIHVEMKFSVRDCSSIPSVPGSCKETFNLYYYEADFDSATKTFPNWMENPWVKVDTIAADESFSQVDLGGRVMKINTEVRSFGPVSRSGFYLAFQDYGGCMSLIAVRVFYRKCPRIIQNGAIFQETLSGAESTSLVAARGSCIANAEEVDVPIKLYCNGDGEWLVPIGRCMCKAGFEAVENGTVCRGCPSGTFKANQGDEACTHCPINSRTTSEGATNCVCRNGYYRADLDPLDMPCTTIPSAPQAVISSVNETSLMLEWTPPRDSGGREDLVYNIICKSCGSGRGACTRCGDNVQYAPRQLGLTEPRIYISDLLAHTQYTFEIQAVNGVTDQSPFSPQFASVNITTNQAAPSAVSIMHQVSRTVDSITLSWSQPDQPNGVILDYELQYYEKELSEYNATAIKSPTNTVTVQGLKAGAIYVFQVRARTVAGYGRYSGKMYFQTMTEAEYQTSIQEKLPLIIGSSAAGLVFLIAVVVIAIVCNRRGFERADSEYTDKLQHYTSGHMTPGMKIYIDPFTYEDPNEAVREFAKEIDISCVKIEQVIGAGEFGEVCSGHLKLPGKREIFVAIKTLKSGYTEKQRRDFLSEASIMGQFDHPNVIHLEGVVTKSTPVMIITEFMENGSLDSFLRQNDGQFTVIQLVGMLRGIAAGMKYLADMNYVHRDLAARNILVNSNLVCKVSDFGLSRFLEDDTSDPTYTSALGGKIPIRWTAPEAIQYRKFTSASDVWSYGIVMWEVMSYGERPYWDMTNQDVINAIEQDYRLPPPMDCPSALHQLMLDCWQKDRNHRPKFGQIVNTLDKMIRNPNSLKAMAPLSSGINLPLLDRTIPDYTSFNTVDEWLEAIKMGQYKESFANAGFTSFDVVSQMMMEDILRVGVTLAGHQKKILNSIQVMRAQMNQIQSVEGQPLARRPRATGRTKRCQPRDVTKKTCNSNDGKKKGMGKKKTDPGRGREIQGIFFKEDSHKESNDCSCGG
# [11] = target: T2, Ephrin type-B receptor 2 (Homo sapiens); settings: at 1 µM
# [12] = target: T3, Ephrin type-B receptor 3 (Homo sapiens) (UniProt P54753); settings: at 0.1 µM
# T3 sequence (whole entry): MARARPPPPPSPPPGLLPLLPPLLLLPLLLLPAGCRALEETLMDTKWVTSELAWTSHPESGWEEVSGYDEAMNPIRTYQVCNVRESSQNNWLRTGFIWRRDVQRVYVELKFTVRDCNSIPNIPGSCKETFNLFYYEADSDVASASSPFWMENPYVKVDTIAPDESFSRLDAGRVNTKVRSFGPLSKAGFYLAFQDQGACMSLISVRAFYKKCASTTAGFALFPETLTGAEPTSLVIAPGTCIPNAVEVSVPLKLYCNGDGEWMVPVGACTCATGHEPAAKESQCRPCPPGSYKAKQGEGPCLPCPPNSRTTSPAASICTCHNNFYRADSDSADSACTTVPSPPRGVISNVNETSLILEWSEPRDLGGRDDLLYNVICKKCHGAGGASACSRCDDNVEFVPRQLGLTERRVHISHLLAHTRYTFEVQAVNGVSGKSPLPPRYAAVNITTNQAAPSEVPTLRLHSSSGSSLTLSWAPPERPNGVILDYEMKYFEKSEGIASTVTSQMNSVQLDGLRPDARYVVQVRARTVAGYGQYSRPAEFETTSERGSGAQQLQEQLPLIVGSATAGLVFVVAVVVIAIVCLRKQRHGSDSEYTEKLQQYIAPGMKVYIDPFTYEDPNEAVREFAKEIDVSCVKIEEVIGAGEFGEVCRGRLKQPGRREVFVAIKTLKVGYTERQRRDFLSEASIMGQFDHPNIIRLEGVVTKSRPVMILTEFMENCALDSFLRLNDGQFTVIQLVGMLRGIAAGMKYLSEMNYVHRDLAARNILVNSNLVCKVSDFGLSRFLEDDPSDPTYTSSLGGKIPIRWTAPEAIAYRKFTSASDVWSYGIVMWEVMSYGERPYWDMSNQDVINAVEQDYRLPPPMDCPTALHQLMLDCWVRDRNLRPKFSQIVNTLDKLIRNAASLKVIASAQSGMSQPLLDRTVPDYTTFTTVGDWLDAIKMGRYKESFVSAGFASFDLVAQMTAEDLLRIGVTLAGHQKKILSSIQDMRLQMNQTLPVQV
# [13] = target: T3, Ephrin type-B receptor 3 (Homo sapiens); settings: at 1 µM
# [14] = target: T4, Ephrin type-B receptor 4 (Homo sapiens) (UniProt P54760); settings: at 0.1 µM
# T4 sequence (whole entry): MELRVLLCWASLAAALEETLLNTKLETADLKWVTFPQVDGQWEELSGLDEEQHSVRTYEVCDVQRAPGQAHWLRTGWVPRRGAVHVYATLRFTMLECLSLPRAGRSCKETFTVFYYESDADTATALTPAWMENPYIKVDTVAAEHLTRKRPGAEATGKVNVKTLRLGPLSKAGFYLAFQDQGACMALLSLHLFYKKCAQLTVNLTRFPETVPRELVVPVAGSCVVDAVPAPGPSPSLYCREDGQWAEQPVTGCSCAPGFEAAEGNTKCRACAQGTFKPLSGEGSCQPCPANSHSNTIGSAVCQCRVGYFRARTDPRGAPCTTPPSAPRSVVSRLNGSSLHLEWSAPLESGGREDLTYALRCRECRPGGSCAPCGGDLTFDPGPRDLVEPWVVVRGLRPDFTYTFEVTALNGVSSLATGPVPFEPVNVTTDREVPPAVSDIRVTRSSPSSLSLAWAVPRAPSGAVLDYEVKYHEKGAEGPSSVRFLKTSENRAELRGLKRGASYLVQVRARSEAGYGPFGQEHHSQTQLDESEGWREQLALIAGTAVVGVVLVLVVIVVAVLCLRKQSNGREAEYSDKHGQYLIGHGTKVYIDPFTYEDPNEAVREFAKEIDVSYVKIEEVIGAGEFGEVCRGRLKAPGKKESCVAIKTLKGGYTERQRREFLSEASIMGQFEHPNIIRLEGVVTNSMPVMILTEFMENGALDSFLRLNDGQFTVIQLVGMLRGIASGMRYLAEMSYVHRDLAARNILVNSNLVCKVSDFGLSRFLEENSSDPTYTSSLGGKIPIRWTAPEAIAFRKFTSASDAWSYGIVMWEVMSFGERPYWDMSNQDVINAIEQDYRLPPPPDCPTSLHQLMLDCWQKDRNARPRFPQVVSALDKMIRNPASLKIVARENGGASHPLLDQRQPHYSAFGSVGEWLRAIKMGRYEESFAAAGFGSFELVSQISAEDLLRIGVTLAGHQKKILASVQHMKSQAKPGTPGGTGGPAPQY
# [15] = target: T4, Ephrin type-B receptor 4 (Homo sapiens); settings: at 1 µM
# [16] = target: Receptor tyrosine-protein kinase erbB-2 (Homo sapiens) (UniProt P04626); settings: at 0.1 µM
# Sequence of Receptor tyrosine-protein kinase erbB-2 (Homo sapiens) (P04626 whole entry): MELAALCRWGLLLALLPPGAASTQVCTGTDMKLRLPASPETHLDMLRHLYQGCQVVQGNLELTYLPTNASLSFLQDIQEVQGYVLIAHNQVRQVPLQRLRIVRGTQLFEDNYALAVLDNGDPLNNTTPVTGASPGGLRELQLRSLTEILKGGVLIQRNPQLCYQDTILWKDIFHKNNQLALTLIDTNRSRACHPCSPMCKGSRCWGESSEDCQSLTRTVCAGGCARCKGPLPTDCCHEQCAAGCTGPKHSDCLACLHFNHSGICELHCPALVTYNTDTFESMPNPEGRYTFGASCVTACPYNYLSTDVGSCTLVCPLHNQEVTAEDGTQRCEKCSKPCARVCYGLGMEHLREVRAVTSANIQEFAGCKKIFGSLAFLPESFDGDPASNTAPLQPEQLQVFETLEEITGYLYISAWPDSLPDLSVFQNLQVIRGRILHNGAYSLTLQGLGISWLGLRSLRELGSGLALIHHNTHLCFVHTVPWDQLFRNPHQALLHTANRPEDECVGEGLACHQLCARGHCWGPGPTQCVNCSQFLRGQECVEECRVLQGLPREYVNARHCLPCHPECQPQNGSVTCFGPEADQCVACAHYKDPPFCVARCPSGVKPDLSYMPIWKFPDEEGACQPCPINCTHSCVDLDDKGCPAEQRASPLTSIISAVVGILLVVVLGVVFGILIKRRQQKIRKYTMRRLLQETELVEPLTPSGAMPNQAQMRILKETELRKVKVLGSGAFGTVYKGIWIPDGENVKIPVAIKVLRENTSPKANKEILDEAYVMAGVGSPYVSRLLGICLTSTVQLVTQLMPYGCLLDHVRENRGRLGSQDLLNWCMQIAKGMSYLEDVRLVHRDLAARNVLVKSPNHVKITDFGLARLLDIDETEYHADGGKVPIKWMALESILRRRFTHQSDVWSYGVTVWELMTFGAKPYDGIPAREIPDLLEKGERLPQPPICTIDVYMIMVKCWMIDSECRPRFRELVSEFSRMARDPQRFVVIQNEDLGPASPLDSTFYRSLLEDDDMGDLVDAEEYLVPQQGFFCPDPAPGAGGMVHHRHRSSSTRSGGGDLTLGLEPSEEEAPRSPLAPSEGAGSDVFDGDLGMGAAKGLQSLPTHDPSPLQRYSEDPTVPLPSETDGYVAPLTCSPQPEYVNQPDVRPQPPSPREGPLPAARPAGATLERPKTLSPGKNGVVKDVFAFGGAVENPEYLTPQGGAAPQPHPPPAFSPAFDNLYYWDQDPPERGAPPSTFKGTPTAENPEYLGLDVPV
# [17] = target: Receptor tyrosine-protein kinase erbB-2 (Homo sapiens) (UniProt P04626); settings: at 1 µM
# [18] = target: Receptor tyrosine-protein kinase erbB-4 (Homo sapiens) (UniProt Q15303); settings: at 0.1 µM
# [19] = target: Receptor tyrosine-protein kinase erbB-4 (Homo sapiens) (UniProt Q15303); settings: at 1 µM
# [20] = target: Tyrosine-protein kinase Fer (Homo sapiens) (UniProt P16591); settings: at 0.1 µM;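 also: reported figures are averaged percent inhibition of FER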
# Sequence of Epidermal growth factor receptor (Homo sapiens), P00533 [T790M] (P00533 whole entry T790M): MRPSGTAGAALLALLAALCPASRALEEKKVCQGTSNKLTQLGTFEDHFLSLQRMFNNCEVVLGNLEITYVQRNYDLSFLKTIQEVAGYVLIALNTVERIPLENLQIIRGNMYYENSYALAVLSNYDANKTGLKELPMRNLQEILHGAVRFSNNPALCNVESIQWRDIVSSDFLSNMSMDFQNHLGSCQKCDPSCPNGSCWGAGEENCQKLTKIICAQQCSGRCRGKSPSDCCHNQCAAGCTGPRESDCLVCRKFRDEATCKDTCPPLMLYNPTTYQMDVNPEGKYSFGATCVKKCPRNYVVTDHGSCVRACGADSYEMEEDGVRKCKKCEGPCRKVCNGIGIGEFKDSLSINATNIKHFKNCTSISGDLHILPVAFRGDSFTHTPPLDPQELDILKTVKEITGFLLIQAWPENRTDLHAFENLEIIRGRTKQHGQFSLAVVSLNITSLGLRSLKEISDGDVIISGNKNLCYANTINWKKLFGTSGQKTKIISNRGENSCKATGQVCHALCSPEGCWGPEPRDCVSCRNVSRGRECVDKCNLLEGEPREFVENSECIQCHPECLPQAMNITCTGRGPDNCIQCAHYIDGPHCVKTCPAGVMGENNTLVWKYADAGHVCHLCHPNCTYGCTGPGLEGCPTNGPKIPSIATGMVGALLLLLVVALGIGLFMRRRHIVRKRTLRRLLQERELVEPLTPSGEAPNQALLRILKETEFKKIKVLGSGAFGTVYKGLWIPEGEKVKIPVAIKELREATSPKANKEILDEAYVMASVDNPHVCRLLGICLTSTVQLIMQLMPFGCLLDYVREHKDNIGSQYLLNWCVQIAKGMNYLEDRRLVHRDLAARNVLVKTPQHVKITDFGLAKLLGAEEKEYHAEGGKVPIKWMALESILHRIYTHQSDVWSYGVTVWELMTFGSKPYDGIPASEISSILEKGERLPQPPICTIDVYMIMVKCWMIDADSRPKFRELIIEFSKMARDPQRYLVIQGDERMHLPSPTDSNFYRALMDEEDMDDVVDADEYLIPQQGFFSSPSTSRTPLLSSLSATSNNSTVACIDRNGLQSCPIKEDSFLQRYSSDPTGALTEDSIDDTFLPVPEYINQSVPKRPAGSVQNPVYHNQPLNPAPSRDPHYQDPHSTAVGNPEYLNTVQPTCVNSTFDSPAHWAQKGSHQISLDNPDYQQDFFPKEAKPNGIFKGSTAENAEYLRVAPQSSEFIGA
compound,measurement,setting,value
N#Cc1ccc2c(-c3ccnc(NC4CC4)n3)c(-c3ccc(F)cc3)nn2c1,inhibition,[1],2.72%
same,inhibition,[2],1.77%
same,inhibition,[3],2.17%
same,inhibition,[4],-2.09%
same,inhibition,[5],-0.16%
same,inhibition,[6],1.29%
same,inhibition,[7],4.31%
same,inhibition,[8],5.96%
same,inhibition,[9],15.6%
same,inhibition,[10],8.8%
same,inhibition,[11],24.5%
same,inhibition,[12],5.62%
same,inhibition,[13],4.39%
same,inhibition,[14],-0.62%
same,inhibition,[15],2.45%
same,inhibition,[16],1.97%
same,inhibition,[17],5%
same,inhibition,[18],5.5%
same,inhibition,[19],13.4%
same,inhibition,[20],-2.41%
Nc1nccc(-c2c(-c3ccc(F)cc3)ncn2C2CCNCC2)n1,inhibition,[1],-1.82% and -1.43%
same,inhibition,[2],-3.77% and -2.58%
same,inhibition,[3],-3.38% and 2.32%
same,inhibition,[4],-1.11% and -2.31%
same,inhibition,[5],-3.3% and -3.19%
same,inhibition,[6],-5.79% and -0.55%
same,inhibition,[7],-3.63% and 1.63%
same,inhibition,[8],-7.34% and 0.75%
same,inhibition,[9],-6.76% and 4.23%
same,inhibition,[10],-3.07% and 5.6%
same,inhibition,[11],3.74% and 17%
same,inhibition,[12],-8.29% and 1.29%
same,inhibition,[13],-2.02% and 2.97%
same,inhibition,[14],-1.79% and 2.99%
same,inhibition,[15],1.69% and 3.45%
same,inhibition,[16],-4.63% and -1.31%
same,inhibition,[17],-2.23% and 2.46%
same,inhibition,[18],3.28%
same,inhibition,[19],-6.69% and 9.1%
same,inhibition,[20],-1.84% and 2.2%
Nc1ncnc2occ(-c3ccc(NC(=O)Nc4cc(C(F)(F)F)ccc4F)cc3)c12,inhibition,[1],-0.24% and 0.54%
same,inhibition,[2],0.74% and 1.93%
same,inhibition,[3],0.23% and -1.52%
same,inhibition,[4],22.4% and 1.32%
same,inhibition,[5],80.5% and 57%
same,inhibition,[7],43.8% and 25.2%
same,inhibition,[9],77.2% and 77.9%
same,inhibition,[10],55.4% and 55.7%
same,inhibition,[11],80.2% and 81.5%
same,inhibition,[12],26.4% and 1.64%
same,inhibition,[13],63.5% and 51.1%
same,inhibition,[14],30.6% and 20.3%
same,inhibition,[15],84.8% and 72.7%
same,inhibition,[16],0.55% and 1.68%
same,inhibition,[17],-4.37% and 6.37%
same,inhibition,[18],5.76% and -0.4%
same,inhibition,[19],4.08% and 3.51%
same,inhibition,[20],6.66% and 0.72%
CCCNc1cccc(-n2ncc3c(N/N=C/c4ccncc4)ncnc32)c1,inhibition,[1],5.14%
same,inhibition,[2],1.81%
same,inhibition,[3],2.7%
same,inhibition,[4],3.57%
same,inhibition,[5],5.31%
same,inhibition,[6],3.09%
same,inhibition,[7],3.12%
same,inhibition,[8],4.65%
same,inhibition,[9],17.4%
same,inhibition,[10],-1.54%
same,inhibition,[11],9.31%
same,inhibition,[12],-1.29%
same,inhibition,[13],1.75%
same,inhibition,[14],1.55%
same,inhibition,[15],5.77%
same,inhibition,[16],2.33%
same,inhibition,[17],4.49%
same,inhibition,[18],11.8%
same,inhibition,[19],43%
same,inhibition,[20],-0.72%
